About 83,000 compounds went through this panel and 20% of them were active in at least one assay; those are over-represented in the sample as a whole.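 Interpretation: 100, growth as untreated; towards 0, rising growth inhibition; 0, no net growth; 0 to -100, cell death. Compounds scoring below 10 were considered active.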 Values without a mark were called inactive. Activity calls are given as the source filed them.
Tests used:
Assay in all cases: NCI-60 one-dose screen, 48 h (100 = growth as untreated, 0 = no growth, -100 = all killed)
Conditions in all cases: 10 µM
HT29 colon = test system: HT29 colon
SNB-75 CNS = test system: SNB-75 CNS
SNB-19 CNS = test system: SNB-19 CNS
U251 CNS = test system: U251 CNS
PC-3 prostate = test system: PC-3 prostate
SK-MEL-5 melanoma = test system: SK-MEL-5 melanoma
UACC-62 melanoma = test system: UACC-62 melanoma
LOX IMVI melanoma = test system: LOX IMVI melanoma
SK-MEL-28 melanoma = test system: SK-MEL-28 melanoma

Compound | growth (HT29 colon) | growth (SNB-75 CNS) | growth (SNB-19 CNS) | growth (U251 CNS) | growth (PC-3 prostate) | growth (SK-MEL-5 melanoma) | growth (UACC-62 melanoma) | growth (LOX IMVI melanoma) | growth (SK-MEL-28 melanoma)
Cc1ccc(C(=O)Nc2ccc(-n3c(C)nc4c(cnn4-c4ccccc4)c3=O)cc2)cc1 | 71.2% | 82.8% | 82.1% | 90% | 71.6% | 7.05% (active) | 60.8% | 67.2% | 80.7%
O=c1cc(-c2ccccc2)oc2cc(OCCCNCc3ccccc3)cc(O)c12 | -59.7% (active) | 23.9% | 48.2% | -79.8% (active) | -0.767% (active) | -99.6% (active) |  |  | -88.8% (active)
O=C(CSc1nnc(-c2c[nH]c3ccccc23)n1-c1ccccc1)Nc1ccc(C(=O)/C=C/c2ccc(Cl)cc2)cc1 | 86.4% | 80% | 73.1% | 73.9% | 58.9% | 83.3% |  | 67.6% | 84.1%
C/C(=C\c1ccc(O)cc1O)c1ccc2ccc(O)cc2[o+]1 | 93.1% | 98.1% | 71% | 23.5% | 62.7% | 76.3% | 59.5% | 2.95% (active) | 62.3%
COc1ccc2[nH]cc(/C=N/Nc3cccc(Cl)n3)c2c1 | 60.6% | 61.8% | 61% | 57.5% | 35% |  | 61.8% | 28.8% | 96.4%
COc1ccccc1C(=O)NNC(=O)CSc1nc2c(c(=O)[nH]1)CCCC2 | 113% | 99.3% | 101% | 104% | 83.4% | 99.3% | 95.2% | 96.9% | 110%

Reference: PubChem BioAssay (NCI)
